# HCV inhibitor – qHTS Assay for Inhibitors of Hepatitis C Virus (HCV); Huh7.5.1 HCVcc-Cre infection, luciferase reporter, 44 h; Potency, µM (series often up to 41.8 µM), inactives show top-dose activity change, negative = inhibition, most hits filed as inhibitors; actives 3.4% (n = 340,000); AID 651820, 2012
#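 After 44 h co-culture of compound, cells and HCVcc-Cre (~0.5 moi), substrate is added for 15 min at room temperature and luciferase measured over 15 sec. Cells were seeded at 1,000/well and pre-cultured 4 h.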
# AmpC inh detg – qHTS Inhibitors of AmpC Beta-Lactamase (assay with detergent); P00811; actives 0.041% (n = 370,000); AmpC hydrolysis of nitrocefin, absorbance 480 nm, 0.01% Triton; AID 485294, 2010; Potency, µM (highest dose often 114 µM), inactives show at the top dose activity change, negative = inhibition, usual class: inhibitors;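 also: 0% = no-compound wells and -100% = no-enzyme wells; nearly all actives have a fitted effect of over 25% in size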
# Target sequence (P00811 whole entry, looked up): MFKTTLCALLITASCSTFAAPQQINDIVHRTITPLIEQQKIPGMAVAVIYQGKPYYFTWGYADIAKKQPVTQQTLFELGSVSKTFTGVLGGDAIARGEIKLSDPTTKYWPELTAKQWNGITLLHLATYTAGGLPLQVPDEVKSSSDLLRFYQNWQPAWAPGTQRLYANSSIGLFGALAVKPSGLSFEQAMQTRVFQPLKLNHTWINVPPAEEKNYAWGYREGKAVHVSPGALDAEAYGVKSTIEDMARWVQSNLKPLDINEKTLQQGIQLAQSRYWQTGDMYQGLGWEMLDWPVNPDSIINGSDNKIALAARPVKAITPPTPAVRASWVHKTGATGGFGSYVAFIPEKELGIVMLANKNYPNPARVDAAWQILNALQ
#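 AmpC (5.3 nM in the dispensed reagent) in 20 mM phosphate pH 7.0 with 0.01% (detergent screen) or 0.0001% Triton X-100 was preincubated with compounds for 15 min at room temperature. Nitrocefin was then added from an 800 uM solution, and hydrolysis was followed at 480 nm.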
# AMA1 RON2 block – qHTS for Inhibitors of AMA1-RON; Towards Development of Antimalarial Drug Lead: Primary Screen; Plasmodium falciparum AMA1 (3D7) - RON2 peptide interaction; AlphaScreen AMA1-biotinylated RON2 peptide binding; Potency, µM (doses to about 58.2 µM), inactives show top-dose activity change, negative = inhibition, hits mostly inhibitors; actives 0.2% (n = 360,000); AID 720542, 2013;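 also: 0% = vehicle wells and -100% = peptide control; nearly all actives have a fitted effect of over 45% in size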
#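 AMA1 (3D7) with his tag at 25 nM final met compounds first, then biotinylated RON2 peptide at 25 nM; detection used donor plus acceptor beads, 10 µg/mL apiece, read by AlphaScreen after 30 min at room temperature.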
# Pf growth 96h – Primary qHTS for delayed death inhibitors of the malarial parasite plastid, 96 hour incubation; P. falciparum luciferase reporter growth, 96 h; Potency, µM (top dose mostly 28.7 µM), inactives show at the top dose activity change, negative = inhibition, most hits filed as inhibitors; actives 6.9% (n = 320,000)
#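 Parasite growth measured via integrated firefly luciferase reporter in P. falciparum. Infected erythrocytes at 2% hematocrit, 0.05% parasitemia final were treated 96 hours at 37 C under 5% CO2, and luminescence was read.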
# AmpC inh no detg – qHTS Inhibitors of AmpC Beta-Lactamase (assay without detergent); actives 0.52% (n = 330,000); P00811; AID 485341, 2010; AmpC nitrocefin hydrolysis, absorbance 480 nm, 0.0001% Triton; Potency, µM (titrated, usually from 57.1 µM), without a hit: top-dose activity change, negative = inhibition, hits mostly inhibitors;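 also: plate controls were no compound for no effect and no enzyme for full effect; nearly all actives have a fitted effect of over 20% in size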
#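 AmpC (5.3 nM in the dispensed reagent) in 20 mM phosphate pH 7.0 with 0.01% (detergent screen) or 0.0001% Triton X-100 was preincubated with compounds for 15 min at room temperature. Nitrocefin was then added from an 800 uM solution, and hydrolysis was followed at 480 nm.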
# Pf growth 48h – Primary qHTS for delayed death inhibitors of the malarial parasite plastid, 48 hour incubation; P. falciparum luciferase growth in erythrocytes, 48 h; Potency, µM (top dose mostly 28.7 µM), for inactives: at the top dose activity change, negative = inhibition, actives largely listed as inhibitors; actives 5.9% (n = 310,000); AID 504832, 2011
#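 In quantitative HTS format, infected erythrocytes bearing luciferase-reporter parasites were treated for a single generation at 37 C. Luminescence after adding detection reagent served as the growth measure.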
# * = called active by the depositor; ? = inconclusive; nt = no result shown; [ ] = remark or other dose. Most compounds without a hit are left out; they make up all but 11% or so of the library. Calls follow the shape of the dose curve; as a rule, active = well fitted curve in the direction sought with a large enough effect; inconclusive = small, poorly fitted or top-dose-only effect, or another doubt; inactive = no such curve, though single readings can be large; an effect the other way counts as inactive or inconclusive. Unless noted, % is scaled to controls: 0 for no effect and ±100 for the full control effect; potency is read from the fitted curve at half-maximal effect.
SMILES,HCV inhibitor,AmpC inh detg,AMA1 RON2 block,Pf growth 96h,AmpC inh no detg,Pf growth 48h
Cc1nc2ccccn2c(=O)c1CCN1CCC(C(=O)c2ccc(F)cc2)CC1,?,-6%,-5%,11µM*,-22%,?
CCCCCc1ccc(-c2ccc(OC)cc2)nc1,2%,1%,3%,10µM*,-6%,-16%
O=c1oc2ccc([N+](=O)[O-])cc2c(N2CCOCC2)c1[N+](=O)[O-],nt,-9%,nt,391%,-3%,-8%
O=C(COCc1cc(-c2cccs2)on1)NCc1ccc(F)cc1,nt,11%,nt,nt,nt,nt
CCOC(=O)CN1CC23C=CC(O2)C(C(=O)Nc2ccc(OCC)cc2)C3C1=O (centres undefined),-8%,?,-2%,-12%,7.9µM*,-2%
Cc1ccc(NC(=O)c2cc3c(=O)n(Cc4cccnc4)ccc3nc2C)cc1F,nt,-4%,nt,nt,nt,nt
O=C(Nc1cccc(Cl)c1Cl)c1cc2nc(-c3ccc(Cl)cc3)cc(C(F)(F)F)n2n1,nt,-1%,nt,nt,nt,nt
Cc1ccc(CNC(=O)CSc2nc3ccccc3nc2Cc2ccc(C)cc2)cc1,nt,-5%,nt,nt,nt,nt
CC(C)Cn1c(=O)c2ccccc2n2c(CCC(=O)N3CCN(c4ccccc4F)CC3)nnc12,nt,24%,nt,nt,nt,nt
Cc1ccc(N2CCN(C3=NC(=O)/C(=C\c4cn[nH]c4-c4ccccc4)S3)CC2)cc1,?,-10%,-4%,?,-60%,5.9µM*
Cc1ccc(-c2cc(N)n(Cc3ccc(Cl)cc3)n2)cc1,10µM*,?,-25%,?,-26%,53%
COc1ccc(-c2c(C#Cc3ccsc3)c3ccccc3n2C)cc1,?,-18%,-3%,3.3µM*,-33%,?
C=CCOC(=O)C1=C[C@@H](c2csc3ccccc23)C[C@@H](OCc2ccc(CO)cc2)O1,?,2%,0%,13µM*,1%,?
COc1ccc(/C=N/NC(=O)c2ccccc2Cl)cc1CSc1nc2ccccc2s1,?,1%,0%,-25%,-34%,nt
CC(C)N(Cc1nc(-c2ccccc2)no1)C(=O)c1ccc(Cl)cc1,?,-17%,6%,-4%,4%,nt
CC(C)NC(=O)c1ccc2c(=O)n(CC3CCCO3)c(=S)[nH]c2c1 (centres undefined),-11%,-7%,40%,9.3µM*,-9%,-16%
CS(=O)(=O)c1ccc(Cl)c(NC(=O)c2cc(S(=O)(=O)N3CCOCC3)ccc2N2CCCC2)c1,5%,2%,0%,13µM*,76%,?
Cc1cc(C(=O)Nc2ccc(N3CCOCC3)cc2)c2ccccc2n1,?,8%,-24%,13µM*,12%,9.3µM*
COc1cccc2sc(NNC(=O)COc3ccccc3)nc12,?,5%,112%,-41%[1.15 µM],-9%,-6%
CCCCC1(O)CC(C(F)(F)F)=NN1C(=O)COc1ccccc1 (centres undefined),-17%,-2%,19%,0.12µM*,-11%,-9%
O=C(C1=C[C@@H](c2ccccc2)C[C@@H](OCc2ccc(CO)cc2)O1)N1CCN(Cc2ccc3c(c2)OCO3)CC1,11µM*,-1%,-27%,?,106%,?
CCC(O)c1nc2ccccc2n1CCOc1cc(C)cc(C)c1 (centres undefined),nt,-2%,nt,nt,nt,nt
CCCCCCN(C(=O)CCCCCN1C(=O)NC(c2ccc(-c3ccccc3)cc2)C(C(=O)OCc2ccccc2)=C1C)C(C(=O)NCCCC)c1ccc(OCC(=O)OC)c(C(=O)OC)c1 (centres undefined),nt,4%,nt,2.6µM*,36%,2.3µM*
CCC1CCCCN1C(=O)Cn1c(=O)n(CCCCCC(=O)NCc2ccc(F)cc2)c(=O)c2sccc21 (centres undefined),nt,10%,nt,nt,nt,nt
CC1CCCCC1NC(=O)c1cncc(Br)c1 (centres undefined),-9%,-9%,7%,-14%,-6%,nt
SMILES,HCV inhibitor,AmpC inh detg,AMA1 RON2 block,Pf growth 96h,AmpC inh no detg,Pf growth 48h
COc1ccc(Nc2ncc(C(=O)Nc3ccc(F)cc3F)c3ccccc23)cc1,nt,13%,nt,nt,nt,nt
Cc1ccc(C)c(NC(=O)Cn2nc(C)c3nn(-c4ccc(Cl)cc4)c(C)c3c2=O)c1,nt,11%,nt,nt,nt,nt
COc1cccc2cc(C(=O)CS(=O)(=O)c3ccc(C)cc3)c(=O)oc12,16%,1%,-7%,4.7µM*,-35%,4%
COc1cc(OC)cc(C(=O)Nc2cc(NC(=O)c3ccco3)ccc2OC)c1,10µM*,-22%,0%,3%,80%,?
Cc1[nH]c2ccccc2c1CC#N,22%,-9%,-1%,17%,-17%,1%
Cc1ccc(NC(=O)c2c(C)oc3nc(C)nc(N4CCCC4)c23)c(C)c1,nt,3%,nt,nt,nt,nt
CN(C)S(=O)(=O)c1ccc(N2CCCC2)c(C(=O)Nc2nc3c(ccc4ccccc43)s2)c1,?,-5%,-5%,13µM*,-20%,?
Nc1nonc1-c1nc2ccccc2n1Cc1cccc(Cl)c1,nt,-1%,nt,nt,nt,nt
O=C(NC(c1ccccc1)C(Cl)Cl)c1ccccc1 (centres undefined),16%,-14%,-12%,2.6µM*,-21%,-27%
C[n+]1cccc2ccc3c(c21)OC(N)=C(C#N)C3c1ccccc1 (centres undefined),2%,-7%,13%,7.4µM*,-5%,3.7µM*
CCOc1cc(CNc2ccc3c(c2)CCC3)ccc1OC,nt,-13%,nt,-57%,-8%,nt
COC(=O)c1cc2oc(C)cc2n1Cc1cc(C)ccc1C,nt,1%,nt,nt,nt,nt
CCCOc1ccc(-c2c(C(=O)N/N=C(\C)c3ccncc3)nnn2-c2nonc2N)cc1,-20%,1%,27%,9.3µM*,-11%,?
COc1ccc(-c2ccc(C(=O)NCc3ccc(N4CCN(C)CC4)cc3)c3occc23)c(C)c1,nt,nt,16µM*,nt,nt,nt
COc1cccc(/C=N/Nc2nn3cnnc3c3ccccc23)c1O,15%,1%,76%,0.33µM*,-16%,?
CC(=O)N1CC(C)Sc2ccc(S(=O)(=O)NCCc3ccc(C)cc3)cc21 (centres undefined),11µM*,1%,-1%,?,51%,0%
COc1cc(Cl)c(C)cc1NC(=O)c1cc2ccc3cccnc3c2[nH]1,nt,22%,nt,nt,nt,nt

# High-throughput results from PubChem.
